FBW7 act: FBW7 E3 ligase activators, primary screen, biochemical, AlphaScreen, human; AlphaScreen FBW7–phospho-cyclin E peptide binding, activator screen; normalized activity (activation), % at 26.1 µM; actives 0.13% (n = 650,000); AID 1259310, 2017; in the data active = normalized activity above about 1.9%;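 also: purified mutant Fbw7 with reduced substrate affinity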
TEAD-YAP block: TEAD-YAP interaction inhibition, primary screen, TEAD-YAP interaction inhibitor project, luminescence, HEK-TIYL cells | TEAD-Gal4/YAP UAS-luciferase luminescence | actives 1.4% (n = 640,000) | inhibition, % at 9.12 µM | AID 1259422, 2018; in the data active = inhibition above about 32%
MITF primary: MITF inhibitors, primary screen, biochemical, AlphaScreen, human | Microphthalmia-associated transcription factor (Homo sapiens), O75030 | AlphaScreen MITF homodimerization, bead proximity signal | inhibition, % at 2.6 µM | actives 0.91% (n = 650,000) | AID 1259374, 2018; in the data active = inhibition above about 50%
GPR151 ag: activators of human GPR151, primary screen, cell-based, PathHunter beta-arrestin, luminescence; G-protein coupled receptor 151 (Homo sapiens), Q8TDV0; PathHunter beta-arrestin GPR151 cells; activation, % at 11.2 µM; actives 1% (n = 650,000); AID 1508602, 2020; in the data active = activation above about 4.9%
Target sequence (Q8TDV0 whole entry, looked up): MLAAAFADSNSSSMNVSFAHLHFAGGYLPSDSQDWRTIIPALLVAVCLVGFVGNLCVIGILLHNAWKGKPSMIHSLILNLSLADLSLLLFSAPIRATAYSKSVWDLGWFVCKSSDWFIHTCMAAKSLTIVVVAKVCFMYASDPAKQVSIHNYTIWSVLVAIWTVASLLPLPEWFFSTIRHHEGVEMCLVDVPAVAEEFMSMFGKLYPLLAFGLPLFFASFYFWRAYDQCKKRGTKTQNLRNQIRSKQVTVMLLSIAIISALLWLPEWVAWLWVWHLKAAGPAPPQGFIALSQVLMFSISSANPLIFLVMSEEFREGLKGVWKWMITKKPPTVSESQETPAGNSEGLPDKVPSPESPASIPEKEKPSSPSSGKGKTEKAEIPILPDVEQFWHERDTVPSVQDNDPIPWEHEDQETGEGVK
MITF confirm: MITF inhibitors, retest of hits, confirmation, biochemical, AlphaScreen, triplicate. AlphaScreen MITF homodimerization, biotin/His-MITF beads. shares compounds with MITF primary. inhibition, % at 2.6 µM. AID 1259372, 2018. actives 16% (n = 4,700);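 active = inhibition above a cutoff derived from the DMSO control wells, cut at about 28% in these data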;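 also: inhibitors lower the bead chemiluminescence by keeping MITF from dimerizing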
AS interf DR: AlphaScreen optical interference compounds, dose response, counter-screen, biochemical, HTS; IC50, µM; shares compounds with MITF primary; actives 6% (n = 480); AID 1259373, 2018; AlphaScreen optical interference counterscreen, cell-free; call rule not given here
AlphaScreen intf2: AlphaScreen optical interference compounds, counter-screen for MITF inhibitor project, biochemical, triplicate; shares compounds with MITF primary; LysRS AlphaScreen counterscreen, signal interference; inhibition, % at 2.6 µM; actives 7.6% (n = 4,700); AID 1259376, 2018;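 active = inhibition above a cutoff derived from the DMSO control wells, cut at about 30% in these data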
A number is an active result; i = inactive; nt = no result given. The list is not random: actives were taken first. Their share in the collection is about 3.4%.

SMILES | FBW7 act | TEAD-YAP block | MITF primary | GPR151 ag | MITF confirm | AlphaScreen intf2 | others
CC(C(=O)N1CCN(Cc2ccccc2)CC1)N(c1ccc(Cl)cc1)S(C)(=O)=O (stereo not drawn) | i | i | 83 | i | i | i
c1cc(-n2cnc(N3CCOCC3)n2)ccc1Nc1ncc2ccc(N3CCOCC3)cc2n1 | i | i | i | i | nt | nt
CCOc1c(C)cc(-c2ncccc2O)cc1C | i | i | i | i | nt | nt
COC(=O)CN(c1ccc(I)cc1)S(=O)(=O)c1ccccc1 | i | i | i | i | nt | nt
C=CCS(=O)(=O)NCc1nc(NCCCc2ccccc2)c2ccccc2n1 | i | i | i | i | nt | nt
Cc1ccc2ccc(C(Nc3ccccn3)c3ccc([N+](=O)[O-])cc3)c(O)c2n1 (stereo not drawn) | i | i | i | i | nt | nt
CCOC(=O)C1(Cc2ccccc2C(F)(F)F)CCN(C(=O)Cc2nonc2C)CC1 | i | i | i | i | nt | nt
CSc1ccc(NC(=O)N2CCC(NC(=O)OC(C)(C)C)CC2)cc1 | i | i | i | i | nt | nt
CCCN1CCCc2cc(CCNS(C)(=O)=O)ccc21 | i | i | 50.6 | i | i | i
CCNc1nc(NCCN2CCOCC2)c2ncn(-c3ccccc3)c2n1 | i | i | i | i | nt | nt
CC(=O)Nc1ccc(Nc2nc(Nc3ccncn3)nc3c2ncn3C(C)C)cc1 | i | i | i | i | nt | nt
CCS(=O)(=O)NCC(c1cccs1)S(=O)(=O)c1ccc(C)cc1 (stereo not drawn) | 3.2 | i | 85 | i | 82 | i | AS interf DR=i
CCOc1cc(-c2cc(OCC)c3c(C)oc(C)c3c(=O)c2)ccc1O | i | i | i | i | nt | nt
COc1cc(/C=N/N=C2\NC(=O)C(CC(=O)O)S2)ccc1OC(=O)c1ccccc1 (stereo not drawn) | i | i | i | i | nt | nt
COc1ccc(/C=C/C(=O)Nc2ccc([N+](=O)[O-])cc2OC)cc1Br | i | i | i | i | nt | nt
CCOC(=O)C(=O)Nc1nnc(C(C)C)s1 | i | i | i | i | nt | nt
O=[N+]([O-])c1cccc(CN2CCC(N3CCN(Cc4ccccc4)CC3)CC2)c1 | i | i | i | i | nt | nt
Cc1ccc(/C=c2\sc3ncnn3c2=O)o1 | i | i | 61 | i | i | i
CC1CCc2c(sc(NC(=O)C(C)N3C(=O)c4ccccc4C3=O)c2C#N)C1 (stereo not drawn) | i | i | i | i | nt | nt
Cc1c(Cl)cccc1NC(=O)CC(NCCCN(C)C)C(=O)O (stereo not drawn) | i | i | i | i | nt | nt
CC(C)NCC(=O)Nc1c2c(nc3c1CCC3)CCCC2 | i | i | 75 | i | i | i
Cc1ccc(S(=O)(=O)Nc2cc3c4c(oc3cc2C)CCCC4=O)cc1 | i | i | i | i | nt | nt
O=C(NNc1ncnc(NNC(=O)c2ccncc2)c1[N+](=O)[O-])c1ccncc1 | i | i | 65 | i | 66 | 100
Cc1ccc(C2=C/C(=C/c3ccc(Cl)cc3)C(=O)O2)cc1 | i | i | i | i | nt | nt
O=C(C1CCCN(C2CCN(Cc3ccccc3)CC2)C1)N1CCN(c2ccccc2)CC1 (stereo not drawn) | i | i | 73 | i | i | i
SMILES | FBW7 act | TEAD-YAP block | MITF primary | GPR151 ag | MITF confirm | AlphaScreen intf2 | others
CCOc1cc(CN2CCN(Cc3ccc(Cl)cc3)CC2)ccc1OC | i | i | 61 | i | i | i
COc1ccc(CCNC(=O)CSc2nc3ccccc3c(=O)n2CCc2ccc(OC)c(OC)c2)cc1OC | i | i | i | i | nt | nt
O=C(c1cccnc1)N1CCN(Cc2ccccc2C(F)(F)F)CC1 | i | i | 53 | i | i | i
CN(C)CC(=O)Nc1c2c(nc3c1CCC3)CCCC2 | i | i | 59 | i | i | i
CC(=O)c1sc(N/N=C\c2cccnc2)nc1C | i | i | i | i | nt | nt
C=CCc1cc(C)ccc1OCCOCCNCCN(C)C | i | i | 51 | i | i | i
c1ccc(CSc2ccc(-c3ccccn3)nn2)nc1 | i | i | 86.4 | i | 96.3 | 100.3
N#CCCN1CCN(S(=O)(=O)c2ccccc2Br)CC1 | i | i | 77.5 | i | i | i
Clc1cc2c(c3ncccc13)OCN(CC1CCCO1)C2 (stereo not drawn) | i | i | 88 | i | 100 | 101
COc1cc2c(cc1OC)C(c1cc3cc4c(cc3[nH]c1=O)OCO4)N(C(=O)C1CC1)CC2 (stereo not drawn) | i | i | 67 | i | i | i
COc1ccc(CN2CCN(C3CCC(c4ccccc4)CC3)CC2)c(OC)c1 (stereo not drawn) | i | i | 58.3 | i | i | i
CC(C)Cc1ccc(C#N)c(SC2CC(=O)N(c3ccc(Br)cc3)C2=O)n1 (stereo not drawn) | i | i | i | i | nt | nt
CCOC(=O)Cc1[nH]nc2c1C1(C(=O)N(CC)c3ccccc31)C(C#N)=C(N)O2 (stereo not drawn) | i | i | 60 | i | 28 | i | AS interf DR=i
CC1CCC(N2CCN(C(=O)c3ccccc3)CC2)CC1 (stereo not drawn) | i | i | i | i | nt | nt
CC(=O)c1ccc(NC(=O)CSc2nnc(-c3ccncc3)n2CCCN(C)C)cc1 | i | i | 71 | i | i | i
CC(=O)NCCn1c(SCC(=O)Nc2ccc(C)c(C)c2)nc2ccccc2c1=O | i | i | i | i | nt | nt
O=C(CS(=O)CC(=O)Nc1ccc2c(c1)OCCO2)Nc1ccc(F)cc1 (stereo not drawn) | i | i | i | i | nt | nt
COc1cc(CN2CCN(Cc3ccco3)CC2)cc(OC)c1 | i | i | 83 | i | i | i
CCCOC(=O)C1=C(C)NC(=O)NC1c1ccccc1OCC (stereo not drawn) | i | i | i | i | nt | nt
CC1CN(Cc2cccc(Cl)c2)CC(C)O1 (stereo not drawn) | i | i | 63.9 | i | i | i
Clc1ccc(N2CCN(Cc3ccc(Br)o3)CC2)cc1 | i | i | 58 | i | i | i
Cc1cccc(C)c1OCCCCN1CCNCC1 | i | i | 64 | i | i | i
CCN1CCN(CC(=O)c2ccc(OC(F)F)cc2)CC1 | i | i | 78 | i | i | i
CCOC(=O)c1c[nH]c2c(C)c(C)ccc2c1=O | i | i | i | i | nt | nt
NC(C(=O)N1CCC(Nc2ccc3[nH]ncc3c2)CC1)c1ccc(Cl)cc1 (stereo not drawn) | i | i | 74 | i | i | i
SMILES | FBW7 act | TEAD-YAP block | MITF primary | GPR151 ag | MITF confirm | AlphaScreen intf2 | others
CC(=O)N1CCN(S(=O)(=O)c2ccc(S(=O)(=O)N3CCC(C)CC3)cc2)CC1 | i | i | i | i | nt | nt
Cc1cccc(NC(=O)C2CCCN2C(=O)OC(C)(C)C)c1 (stereo not drawn) | i | i | 77 | i | i | i
CSc1ccc(S(=O)(=O)N2CCCCC2)cc1 | i | i | i | i | nt | nt
CCOc1cccc(OCCCCN2CCN(C)CC2)c1 | i | i | 71 | i | i | i
CCOC(=O)C1=CN(Cc2ccc(OC)cc2)C=C(C(=O)OCC)C1c1ccccc1OC | i | i | i | i | nt | nt
Cc1cc(C)c(C)c(S(=O)(=O)N2CCN(CC(O)COCc3ccco3)CC2)c1C (stereo not drawn) | i | i | 51.4 | i | i | i
